Compounds with a hit are over-represented: about 21% of the library has one in this group of screens.
Sm TGR inh: blocks Schistosoma mansoni thioredoxin glutathione reductase; Q962Y6; purified TGR, DTNB reduction, TNB absorbance 405 nm; Potency, µM (series often up to 114 µM), hits mostly inhibitors; hit rate 3% among 360,000; also: nearly all actives have a fitted effect of over 60% in size
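TGR 20 nM + NADPH 100 uM (dispensed conc.), cpd preinc 15 min RT; start with NADPH (500 uM addition) then DTNB (15 mM addition). Kinetic TNB absorbance, 405 nm filter. Four-parameter Hill fit across titration.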
Pf growth 48h: inhibits P. falciparum growth in the first generation, 48 h. P. falciparum luciferase growth in erythrocytes, 48 h. Potency, µM (titrated, usually from 28.7 µM), most hits filed as inhibitors. hit rate 5.9% among 310,000
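Luminescence readout; reporter = integrated firefly luciferase in P. falciparum. RBC culture at 2% hematocrit, 0.1% parasitemia final, 37 C/5% CO2; decreased signal taken as growth inhibition.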
Shiga inhibitor: blocks Shiga toxin action in Vero cells | Vero cells, Shiga toxin protein synthesis inhibition reporter | inhibition, % at 38.7 µM | hit rate 9.2% among 290,000; in the data active = inhibition mostly above about 28%, no sharp cut-off; inactive = mostly below about 43%
Pf growth 96h: inhibits malaria parasite growth, 96 h; P. falciparum luciferase reporter growth, 96 h; Potency, µM (highest dose often 28.7 µM), most hits filed as inhibitors; hit rate 6.9% among 320,000
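Luminescence readout: decreased luciferase signal marks inhibited growth of reporter-expressing P. falciparum in infected red cells (2% hematocrit, 0.05% parasitemia final), exposed to compound two generations (96 h, 37 C, 5% CO2).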
CHX counter: affects cycloheximide protein synthesis inhibition readout, counter-screen | cell reporter, cycloheximide protein synthesis inhibition counterscreen | max response, % | AID 2314 | hit rate 12% among 300,000; in the data active = max response mostly above about 13%, no sharp cut-off; inactive = mostly below about 14%; also: read at 38.3 µM for the half of the compounds with a filed dose
NS1 inh: inhibitors of influenza NS1 protein function. Potency, µM (highest dose often 46.1 µM). hit rate 0.4% among 270,000; calls by dose curve; also: actives are rising curves; nearly all actives have a fitted effect of over 50% in size
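Read-out: OD600 growth recovery of NS1-expressing budding yeast. Cells grown overnight at 30C in -URA glucose medium, washed, resuspended and diluted 1:100 in 2% galactose assay medium, pH 6.0. Same strain lacking NS1 served as positive control.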
Each line names hits and unclear results; the compound was inactive in the other large screens. Unless noted, calls follow the shape of the dose curve; as a rule, active = well fitted curve in the direction sought with a large enough effect; inconclusive = small, poorly fitted or top-dose-only effect, or another doubt; inactive = no such curve, though single readings can be large; an effect the other way counts as inactive or inconclusive.

O=C(CCCN1C(=O)/C(=C\c2cccs2)SC1=S)Nc1ccc(C(=O)O)cc1	Pf growth 96h inconclusive (no result: NS1 inh)
COc1ccc(N(CC(=O)NCc2ccco2)C(=O)CNS(=O)(=O)c2ccc(Cl)cc2)cc1	Sm TGR inh inconclusive, Pf growth 96h 2.1µM
COc1ccccc1C(=O)N(CCC1CCCN1C)c1nc2ccccc2s1 (centres undefined)	CHX counter 25.9
O=[N+]([O-])c1cc(C(F)(F)F)cc([N+](=O)[O-])c1NCCCNc1ccc([N+](=O)[O-])c2cccnc12	Pf growth 48h inconclusive, Pf growth 96h 4.1µM
COc1cccc(-c2nnn(CC(=O)O)n2)c1	Pf growth 96h inconclusive
C=CCN(CC=C)c1nc2ccccc2nc1C(C#N)C(=O)OCCOC (centres undefined)	Sm TGR inh inconclusive, Pf growth 48h 10µM, Pf growth 96h 6.6µM
Clc1ccccc1CN(Cc1ccco1)Cc1nnnn1C1CCCC1	Pf growth 48h 7.4µM
COc1ccc(NC(=O)c2cccnn2)cc1	Shiga inhibitor 29, Pf growth 96h inconclusive, CHX counter 24
COc1ccc(NC(=O)C2CCCCN2S(=O)(=O)c2ccc(F)cc2)cc1 (centres undefined)	Pf growth 96h 0.59µM
CCOc1ccc(C2=NC(c3ccncc3)=Nc3ccc(C)cc3N2)cc1OCC	none (no result: Pf growth 48h, Shiga inhibitor, Pf growth 96h, CHX counter, NS1 inh)
C#CCOCCOCCOCCNc1nc(N2CCN(C(=O)CCCCCCCCCCNC(=O)[C@@H](CCC(=O)O)n3cc(CCCCCN)nn3)CC2)nc(N2CCN(C(=O)CCCCCCCCCCNC(=O)[C@H](CO)n3cc(CCCSC)nn3)CC2)n1	Pf growth 48h 4.65µM, Pf growth 96h inconclusive (no result: Shiga inhibitor, CHX counter, NS1 inh)
CCc1ccc(N(CC(=O)N2CCOCC2)S(C)(=O)=O)cc1	Pf growth 96h 13µM (no result: Shiga inhibitor)
Cc1ccccc1OCCn1cc(C=O)c2ccccc21	Pf growth 48h inconclusive, NS1 inh inconclusive
O=C(c1cccnc1)N1CCCC(Nc2ccc(F)cc2)C1 (centres undefined)	Pf growth 96h inconclusive
CCOc1ccc(C(C(=O)NC2CCCCC2)N(C(=O)c2ccccn2)c2cccnc2)cc1 (centres undefined)	Pf growth 48h 10µM, Pf growth 96h 15µM (no result: Sm TGR inh)
CCN(CC)CCN1C(=O)c2ccccc2NC1c1ccc(C)cc1 (centres undefined)	Pf growth 48h 1.65µM (no result: Pf growth 96h)
CCCCCCCN1C2=NCCN2c2ccccc21	Pf growth 48h inconclusive, Pf growth 96h inconclusive
CCn1cc(CN2CCC(C(=O)Nc3ccc(Oc4cccnc4)cc3)CC2)c(C)n1	Pf growth 48h inconclusive
CC(=O)c1ccc(NC(=O)CSc2nccn2Cc2ccco2)cc1	none (no result: Pf growth 48h, Shiga inhibitor, Pf growth 96h, CHX counter, NS1 inh)
C=C(C)CNCCN	none (no result: Sm TGR inh, Pf growth 48h, Shiga inhibitor, Pf growth 96h, CHX counter)
O=C(NCC1CCCO1)c1ccc(F)c2ccccc12 (centres undefined)	none
CN(Cc1ccc(Cl)cc1)C(=O)COC(=O)c1ccc(-c2ccc(O)cc2)cc1	none (no result: Shiga inhibitor, CHX counter, NS1 inh)
C[C@H](NC(=O)COc1ccc(Cl)cc1)C(=O)N1CCC2(CC1)NCCc1[nH]cnc12	none
O=C(c1ccccc1)N1N=C(c2ccco2)CC1c1cccs1 (centres undefined)	Sm TGR inh 35µM
O=C(/C=C/c1cccc(C(F)(F)F)c1)NNC(=O)c1ccncc1	none (no result: Shiga inhibitor, CHX counter, NS1 inh)
CN(C)c1ccc(/C=N/NC(=O)CCC(=O)NCc2ccccc2)cc1	none
COc1ccc2c(c1)C(C1=C(O)CC(C)(C)CC1=O)C1=C(CC(C)(C)CC1=O)O2 (centres undefined)	none (no result: Pf growth 48h)
O=C(/C=C/c1ccc2ccccc2n1)c1cc(Br)ccc1O	Sm TGR inh 31.6µM, Pf growth 48h inconclusive, Shiga inhibitor 80.5, Pf growth 96h inconclusive, CHX counter 42.8
N#Cc1ccccc1COC(=O)CCCC1=NS(=O)(=O)c2ccccc2N1	Pf growth 96h inconclusive
NC(=O)C1CCN(C(=O)c2ccc3c(=O)n(Cc4ccco4)c(SCC(=O)c4ccc(F)cc4)nc3c2)CC1	Pf growth 48h inconclusive (no result: NS1 inh)
Cc1cc2c(cc1S(=O)(=O)NCc1ccc(N(C)C)cc1)OCC(=O)N2	Pf growth 96h inconclusive
Oc1ccc(CN2CCN(Cc3ccccc3)CC2)c2cccnc12	none (no result: Pf growth 96h)
Cc1ccc2c(CN3CCN(S(=O)(=O)c4ccc(Cl)cc4)CC3)cc(=O)oc2c1C	Pf growth 48h 4.15µM, Pf growth 96h inconclusive (no result: Shiga inhibitor, CHX counter, NS1 inh)
COc1cc2oc3ccccc3c2cc1N(CC(=O)N(C)C)S(=O)(=O)c1ccccc1	Pf growth 48h inconclusive, Pf growth 96h inconclusive
O=C(N/N=C/c1ccc(O)c(Br)c1)c1cc2c(ccc3ccccc32)o1	Pf growth 48h inconclusive, Pf growth 96h inconclusive
Cc1cc(=O)oc2cc(NC(=O)c3ccccc3OC(F)F)ccc12	Shiga inhibitor 115.0, CHX counter 30.0
O=C1NC(=O)N(c2ccccc2)C(=O)/C1=C/c1coc2ccc(O)cc2c1=O	Shiga inhibitor 28, CHX counter 24
Cc1ccc(SCc2c(-c3ccccc3)nn(C)c2Cl)cc1	Pf growth 96h inconclusive (no result: Pf growth 48h)
Cc1ccc(Cn2cc(C=O)c(-c3ccc(C)cc3)n2)cc1	Shiga inhibitor 78, CHX counter 52
Cc1ccc(C(=O)C=CNNC(=O)c2ccccc2)cc1	Sm TGR inh 40µM, Shiga inhibitor 44, Pf growth 96h inconclusive, CHX counter 33

High-throughput results: PubChem BioAssay, National Center for Advancing Translational Sciences (NCATS)
